{
  "source": "PubChem BioAssay AID589",
  "about": "(National Center for Advancing Translational Sciences (NCATS), 2007)",
  "note": "Among all 59,000 compounds or so, about 6,200 (11%) were called active. Another 9% or so got no clear call; they are omitted. No stated cut-off is given here; in the data, active means max dye-equivalent concentration above about 10 nM; inconclusive means mostly about 1.1 nM to 9.6 nM; inactive means weaker than that. For the sample, actives were picked, then their nearest neighbours and some compounds at random. The source holds several records for some structures; these can differ, active in one and inactive in another.",
  "data": [
    {"experiment": "qHTS Assay for Spectroscopic Profiling in 4-MU Spectral Region", "conditions": "compound autofluorescence, 340/450 nm, 4-MU equivalents; hits give high values", "excerpt": "NIH Molecular Libraries Screening Centers Network [MLSCN] NIH Chemical Genomics Center [NCGC] […] Occasionally, the artifactual effect may originate from the compounds own spectral or other biophysical properties which generally tend to track its assay concentration. Pre-screening/profiling the library with respect to the compounds spectral properties should help one exclude false positives early on. While the most informative fluorescent profiling data set is obtained by performing a full excitation and emission scan of each well by using a monochromator-based plate reader, such an approach is practical only on a very limited scale as scanning each well requires long time. An alternative approach, applied here, is to perform plate reader scans using selected excitation and emission wavelength pairs to generate a multidimensional relational database that correlates compound concentration and the respective relative fluorescence intensity at a given wavelength set. A standard curve of 4-methylumbelliferone (4-MU) present on each plate as six-point concentration series, was used to compute a normalized fluorescence response, termed dye-equivalent concentration, for each compound at each concentration.\nNCGC Assay Protocol Summary: Buffer: 100 mM Tris buffer, pH 8.0 Dye standard plate: The wells in columns 1 through 4 of a Kalypsys polypropylene 1536-well compound plate were filled with standard solutions of fluorophore corresponding to the spectral region of interest. Solutions of 4-MU were placed in the following wells: A1, B1: 3 mM, A2, B2: 300 uM, A3, B3: 30 uM, A4, B4: zero (DMSO), C1, D1: 3 uM, C2, D2: 900 nM, C3, D3: 300 nM, C4, D4: zero (DMSO). Assay Steps: Six uL of buffer were dispensed to 1536-well Greiner black plates. Compounds and dye standards (23 nL) were transferred via Kalypsys PinTool. The plates were incubated for 15 min at room temperature, and then read on ViewLux (Perkin-Elmer) High-throughput CCD imager using 340 nm and 450 nm excitation and emission filter set. Keywords: NIH Roadmap, MLSCN, MLI, MLSMR, qHTS, NCGC, Fluorescent Profiling, 4MU, 4-MU", "values": [
      {"smiles": "C=CCn1c(C2CC(=O)N(c3ccc(C)cc3)C2)nc2ccccc21", "note": "(stereo not given)", "max dye-equivalent concentration": "inactive"},
      {"smiles": "O=C(O)Cc1ccc(-c2ccccc2)cc1", "max dye-equivalent concentration": "49 nM (active)", "outcome": "inactive"},
      {"smiles": "NC(=O)C1CCN(C2OC(=O)c3ccccc32)CC1", "note": "(stereo not given)", "max dye-equivalent concentration": "inactive"},
      {"smiles": "Cc1ccc2nc(NC3=NCN(CCc4ccccc4)CN3)nc(C)c2c1", "max dye-equivalent concentration": "inactive"},
      {"smiles": "Cc1cc(C)c(C#N)c(SCc2ccccc2C(=O)O)n1", "max dye-equivalent concentration": "13 nM (active)"},
      {"smiles": "COc1ccc(N2C(=O)CCC(C(=O)N(C)C3CCCCC3)C2c2ccc(OC)c(OC)c2)cc1", "note": "(stereo not given)", "max dye-equivalent concentration": "inactive"},
      {"smiles": "CCc1nnc(NC(=O)CSc2nnc(Cc3ccccc3)n2-c2ccc(OC)cc2)s1", "max dye-equivalent concentration": "inactive"},
      {"smiles": "FC(F)Oc1ccccc1C1CC(c2ccc(Br)s2)Nc2ncnn21", "note": "(stereo not given)", "max dye-equivalent concentration": "inactive"},
      {"smiles": "Cc1cccc2cc(C#N)c(N3CCCC3)nc12", "max dye-equivalent concentration": "42 nM (active)"},
      {"smiles": "Cc1ccc(C)c(NC(=O)C2CC(=O)N(C(C)C)C2)c1", "note": "(stereo not given)", "max dye-equivalent concentration": "inactive"},
      {"smiles": "COc1ccc(Oc2ncc3nc(-c4ccc(F)cc4)c(=O)n(C)c3n2)cc1", "max dye-equivalent concentration": "inactive"},
      {"smiles": "Cc1ccc(C(C(=O)NCc2ccco2)N(CC2CCCO2)C(=O)Cn2nnc3ccccc32)cc1", "note": "(stereo not given)", "max dye-equivalent concentration": "inactive"},
      {"smiles": "O=C(Nc1cccc(F)c1)N1CC2(CCN(C(=O)c3cnccn3)CC2)C1", "max dye-equivalent concentration": "inactive"},
      {"smiles": "COC(=O)c1ccc(CSc2nncn2C)cc1", "max dye-equivalent concentration": "inactive"},
      {"smiles": "C=CCn1c(C)cc(C(=O)CN2C(=O)c3ccccc3C2=O)c1C", "max dye-equivalent concentration": "inactive"},
      {"smiles": "CC1(C)Cc2ccccc2-c2nc(CN3CCOCC3)[nH]c(=O)c21", "max dye-equivalent concentration": "inactive"},
      {"smiles": "O=C(c1ccco1)N1CCC2(CC1)CCN(c1ncccn1)CC2", "max dye-equivalent concentration": "inactive"},
      {"smiles": "Cc1ccc(NC(=O)Cn2nc(C)c3ccccc3c2=O)c(C)c1", "max dye-equivalent concentration": "inactive"},
      {"smiles": "Cc1ccc(C(=O)NCC(=O)O)cc1S(=O)(=O)N1CCCCC1", "max dye-equivalent concentration": "inactive"},
      {"smiles": "O=C1CC(Cc2ccccc2)C(=O)N1c1ccc(Cl)cn1", "note": "(stereo not given)", "max dye-equivalent concentration": "inactive"},
      {"smiles": "CC1(C)CC(=O)c2cc(OCC(=O)NCC3CCCO3)ccc2O1", "note": "(stereo not given)", "max dye-equivalent concentration": "1700 nM (active)"},
      {"smiles": "CCOc1ccc(CCNC(=O)C2CCN(c3ccc(N4CCOCC4)nn3)CC2)cc1OCC", "max dye-equivalent concentration": "410 nM (active)"},
      {"smiles": "c1ccc2c(Nc3ccncc3)nc(-c3ccoc3)nc2c1", "max dye-equivalent concentration": "inactive"},
      {"smiles": "CCOc1ccccc1C(=O)NCc1ccco1", "max dye-equivalent concentration": "inactive"},
      {"smiles": "CC1CN(C(=O)CN2C(=O)NC(C)(c3ccccc3)C2=O)CC(C)O1", "note": "(stereo not given)", "max dye-equivalent concentration": "inactive"},
      {"smiles": "Cc1cccc(CNc2ccnc(-c3cccnc3)n2)c1", "max dye-equivalent concentration": "inactive"},
      {"smiles": "COc1ccc(C(CC(=O)O)NC(=O)Cc2ccccc2)cc1", "note": "(stereo not given)", "max dye-equivalent concentration": "inactive"},
      {"smiles": "C#CCNc1nc(C(C)C)nc2c1nnn2Cc1ccccc1F", "max dye-equivalent concentration": "inactive"},
      {"smiles": "CC(=O)Nc1cccc(Oc2cc(C#N)c(C#N)cc2N2CCOCC2)c1", "max dye-equivalent concentration": "inactive"},
      {"smiles": "O=C(O)C1CCN(c2ncnc3ccc(-c4ccccc4C(F)(F)F)cc23)CC1", "max dye-equivalent concentration": "inactive"},
      {"smiles": "Cn1cc(-c2nc3cnc(N4CCNCC4)nc3n(CCC#N)c2=O)c2ccccc21", "max dye-equivalent concentration": "inactive"},
      {"smiles": "COC(=O)C1(S(=O)(=O)C2(C(=O)OC)CCCC2)CCCC1", "max dye-equivalent concentration": "inactive"},
      {"smiles": "CC1Oc2ccccc2N(Cc2cccnc2)C1=O", "note": "(stereo not given)", "max dye-equivalent concentration": "inactive"},
      {"smiles": "COc1ccccc1CNC(=O)CCCn1c(=O)c2ccccc2n(CC(=O)NC2CCCC2)c1=O", "max dye-equivalent concentration": "inactive"},
      {"smiles": "O=C(Nc1cc(N2CCOCC2)ncn1)NC1(C(F)(F)F)Oc2ccc(Cl)cc2O1", "note": "(stereo not given)", "max dye-equivalent concentration": "inactive"},
      {"smiles": "CCC[C@H]1C(=O)N2C(N(C)C)=Nc3ccc(C)cc3N2C1=O", "max dye-equivalent concentration": "inactive"},
      {"smiles": "Cc1cc(C(F)(F)F)c(C#N)c(SCC(=O)NC2CC2)n1", "max dye-equivalent concentration": "inactive"},
      {"smiles": "COc1ccc(CNc2ncncc2-c2ccccc2C)c(OC)c1", "max dye-equivalent concentration": "inactive"},
      {"smiles": "CN1CCN(C(=O)c2ccc(NS(=O)(=O)c3ccccc3)cc2)CC1", "max dye-equivalent concentration": "inactive"},
      {"smiles": "CN(CCc1ccccn1)S(=O)(=O)c1ccc2c3c(cccc13)C(=O)N2", "max dye-equivalent concentration": "790 nM (active)"},
      {"smiles": "CC(=O)/C(=N\\N=C(N)N)c1ccccc1", "max dye-equivalent concentration": "inactive"},
      {"smiles": "COc1cccc(-c2nnc(N(C)C(=O)c3ccno3)s2)c1", "max dye-equivalent concentration": "34 nM (active)"},
      {"smiles": "COc1ccc2nc(N3CCCC(O)C3)c(C#N)cc2c1", "note": "(stereo not given)", "max dye-equivalent concentration": "170 nM (active)"},
      {"smiles": "CCOC(=O)N1CCN(C(=O)Cc2ccc(-n3c(=S)[nH]c4ccccc4c3=O)cc2)CC1", "max dye-equivalent concentration": "inactive"},
      {"smiles": "Oc1ccc(Cn2cc[nH]c2=S)cc1", "max dye-equivalent concentration": "inactive"},
      {"smiles": "C=CCNc1nnc(SCC(=O)N2CCCCC2)c2ccccc12", "max dye-equivalent concentration": "16 nM (active)"},
      {"smiles": "O=C1c2ccccc2C(O)N1Cc1ccccc1", "note": "(stereo not given)", "max dye-equivalent concentration": "25 nM (active)"},
      {"smiles": "N#Cc1ccc(CSc2nnc(-c3ccccn3)n2-c2ccc(Cl)cc2)cc1", "max dye-equivalent concentration": "inactive"},
      {"smiles": "CCOC(=O)C1=C(C)NC(C)=C(C(=O)OCC)C1c1ccccn1", "max dye-equivalent concentration": "290 nM (active)"},
      {"smiles": "Cc1nonc1OCCn1nnnc1N", "max dye-equivalent concentration": "inactive"},
      {"smiles": "CCOC(=O)C1=C(CNC2CCCCC2)NC(=O)NC1c1cc(C)ccc1C", "note": "(stereo not given)", "max dye-equivalent concentration": "inactive"},
      {"smiles": "CCOC(=O)c1c(C)[nH]c(C(=O)COc2ccc3c(c2)OCO3)c1C", "max dye-equivalent concentration": "inactive"},
      {"smiles": "Cc1ccc(C(=O)N(CN2CCCC2=O)c2ccc(F)cc2)cc1", "max dye-equivalent concentration": "inactive"},
      {"smiles": "CN1C(=O)c2ccc(NC(=O)C3CCCCC3)cc2C1=O", "max dye-equivalent concentration": "230 nM (active)"},
      {"smiles": "COc1ccc(OC)c([C@H](O)CNC(=O)CN)c1", "max dye-equivalent concentration": "inactive"},
      {"smiles": "CCOC(=O)CSc1nnc(NC(=O)c2cccc(S(=O)(=O)N3CCCCC3)c2)s1", "max dye-equivalent concentration": "inactive"},
      {"smiles": "COc1ccc(CCNC(=O)CSc2nnc(-c3cccc(F)c3)o2)cc1OC", "max dye-equivalent concentration": "inactive"},
      {"smiles": "COc1ccc(C(=O)NCc2cn3ccccc3n2)cc1", "max dye-equivalent concentration": "inactive"},
      {"smiles": "C=CCn1c(N)c(C(=O)OCC(C)C)c2nc3ccccc3nc21", "max dye-equivalent concentration": "3300 nM (active)"},
      {"smiles": "Cc1ccc(-c2noc(CN3CCN(Cc4ccccc4)CC3)n2)cc1", "max dye-equivalent concentration": "inactive"},
      {"smiles": "CCC(=O)Nc1ccc(C(=O)CSc2nnc(CNc3ccc(Cl)cc3)o2)cc1OC", "max dye-equivalent concentration": "inactive"},
      {"smiles": "COc1ccccc1NC(=O)C1=C(C)Nc2nnnn2C1c1cccc(Br)c1", "note": "(stereo not given)", "max dye-equivalent concentration": "inactive"},
      {"smiles": "O=C1c2ccccc2C(=O)N1CCCSc1ccccc1", "max dye-equivalent concentration": "inactive"},
      {"smiles": "CCOC(=O)c1sc(N(Cc2ccccc2)C(=O)CN2C(=O)CN(C)C2=O)nc1C", "max dye-equivalent concentration": "inactive"},
      {"smiles": "CCCOP(=O)(c1ccc(N(C)C)cc1)C(O)c1cc(OC)c(OC)c(OC)c1", "note": "(stereo not given)", "max dye-equivalent concentration": "inactive"},
      {"smiles": "CCOC(=O)c1c(C)[nH]c(C(=O)NCc2ccccc2OC)c1C", "max dye-equivalent concentration": "inactive"},
      {"smiles": "c1csc(CN2CCN(Cc3cccs3)C2c2cccs2)c1", "max dye-equivalent concentration": "inactive"},
      {"smiles": "O=S(=O)(c1ccc(Sc2nnc3ccccn23)nc1)N1CCOCC1", "max dye-equivalent concentration": "inactive"},
      {"smiles": "CCOc1ccc2nc(NCCNS(=O)(=O)c3ccccc3)c(C#N)cc2c1", "max dye-equivalent concentration": "110 nM (active)"}
    ]}
  ]
}
